Screening results from PubChem.
LGR2 inh: inhibitors of bursicon-induced Drosophila LGR2 receptor cAMP signaling; HEK293 LGR2, CRE-luciferase, bursicon-stimulated, 4 h; inhibition, % at 9.99 µM; hit rate 0.35% among 380,000; AID 720647;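 active = drop in luminescence signal, shown as inhibition above about 50% in the replicate tests, limit read from the data, passing the limit was not always enough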;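 also: agonist challenge used bursicon conditioned medium at about half maximal strength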
TWEAK-Fn14 inh: TWEAK-Fn14 signaling inhibition | inhibition, % at 10 µM | hit rate 2% among 360,000 | TWEAK-stimulated Fn14 reporter cells, luciferase luminescence, 8 h; in the data active = inhibition above about 50%
HSP90 refold inh: inhibitors of HSP90 luciferase refolding in rabbit reticulocyte lysate | inhibition, % at 5.6 µM | AID 1789 | luciferase refolding luminescence, 3 h | hit rate 0.91% among 290,000;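 active = inhibition above the screen-wide mean plus 3 SD, computed separately per campaign, cut at about 16% in these data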;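 also: 0% = DMSO wells and 100% = 60 µM geldanamycin wells; inhibitors lower the luminescence because luciferase stays unfolded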
TROY NFkB inh: blocks TROY-dependent signaling in reporter cells; Q293 LMP1-TROYcd NF-kB luciferase reporter, 4 h; inhibition, % at 10 µM; hit rate 0.98% among 360,000;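 active = compounds whose plate-normalised and pattern-corrected inhibition of the luciferase reporter signal at the single screening dose is 50% or more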
* = called active by the depositor; nt = no result given. Rows were chosen to be rich in hits. Some 2.2% of all compounds tested hit in one or more screens of this group.

SMILES | LGR2 inh | TWEAK-Fn14 inh | HSP90 refold inh | TROY NFkB inh
COc1ccc(C2NC(=O)NC(C)=C2C(=O)OC2CCCC(C)C2)cc1 (stereo not drawn) | 18.3 | 72.7* | -5.0 | 44.3
Cc1ccc(NCC(=O)N/N=C\c2ccc[nH]2)cc1 | -11.2 | 89.0* | 2.0 | 68.6*
CC1(C(=O)Nc2ccc3c(c2)OCCO3)CCN1C(=O)C1(c2ccc(Cl)cc2)CCC1 (stereo not drawn) | 11.3 | 1.5 | nt | 9.8
Cc1ccc2nc(-c3ccc(SCC(=O)N4CCc5ccccc54)nc3)[nH]c2c1 | -55.5 | 53.0* | -2.7 | -60.2
Cc1ccc(C)c(NC(=O)CSc2nc3nc(-c4cccs4)cc(C(F)(F)F)c3c(=O)[nH]2)c1 | -0.6 | 6.9 | -0.5 | 53.4*
O=C(NCc1ccccc1)c1c(O)c2cccc3c2n(c1=O)CCC3 | nt | -5.6 | 0.2 | 2.0
CC(C)CC#Cc1ccc2c(c1)O[C@H](CN(C)C(=O)Cc1ccccc1)[C@H](C)CN([C@H](C)CO)S2(=O)=O | 10.5 | nt | nt | nt
C[C@@H](NC(=O)C[C@H]1C[C@H]2c3cc(NS(=O)(=O)c4ccc(F)cc4)ccc3O[C@H]2[C@H](CO)O1)c1ccccc1 | -17.4 | nt | nt | nt
Oc1ccc(C[C@H]2CNC(=S)N2CC2CCCN2C[C@H](Cc2ccccc2)N2C[C@H](Cc3ccc(O)cc3)N(CCc3ccccc3)C2=S)cc1 (stereo partly drawn) | 11.3 | 58.1* | nt | 12.1
CN=c1scc(-c2cccs2)n1/N=C/c1ccccc1O | 100.0* | 108.0* | 77.9* | 88.2*
COc1ccccc1-n1cccc1C=O | 7.7 | 2.8 | 0.6 | 89.7*
C(CCN1CCOCC1)CN1CCOCC1 | 3.0 | -9.0 | nt | 63.9*
O=C(/C=C\Nc1cccc(F)c1)c1cccs1 | nt | 9.8 | 0.5 | -55.9
O=C(CCC(=O)N1CCOc2ccccc21)NC1CCCCCC1 | 15.3 | -6.6 | 0.0 | 0.0
COCC(=O)N(C)C[C@@H]1Oc2cc(-c3ccc(C)cc3)ccc2S(=O)(=O)N([C@@H](C)CO)C[C@@H]1C | -2.3 | nt | nt | nt
COc1ccccc1-c1ccc([C@@H]2[C@H]3CN(C(=O)c4ccncc4)CCCCN3[C@H]2CO)cc1 | -4.2 | nt | nt | nt
Oc1nc(Nc2cccc(Cl)c2)sc1/C=C1\C=Nc2ccccc21 | 4.5 | 53.3* | 2.5 | 83.3*
CN(C)c1ccc(Nc2nc(N)c([N+](=O)[O-])c(N3CCOCC3)n2)cc1 | 23.0 | 25.7 | 0.6 | 69.7*
CCCNC(=O)Cn1cnc2sc(C(=O)Nc3ccc4c(c3)OCO4)c(C)c2c1=O | -7.9 | -12.1 | -0.3 | -25.9
CCCCCOC(=O)C1=C(C)NC(=O)NC1c1ccc(OC)cc1 (stereo not drawn) | 28.9 | 69.9* | 1.9 | 2.8
O=C(CCCCl)Nc1nc(-c2ccc3c(c2)OCCO3)cs1 | -71.3 | 51.3* | -2.2 | 23.9
C[C@@H]1CCCCO[C@H](CN(C)C(=O)Nc2cccc3ccccc23)[C@H](C)CN([C@@H](C)CO)C(=O)c2cc(NS(=O)(=O)c3ccc(Cl)cc3)ccc2O1 | -37.5 | nt | nt | nt
COc1ccc(C(=O)Sc2ccc(C)cc2)cc1OC | nt | 27.7 | 4.3 | 1.3
O=C(C[C@H]1C[C@@H]2c3cc(NC(=O)NC4CCCC4)ccc3O[C@@H]2[C@@H](CO)O1)NCc1ccc(Cl)cc1 | -13.2 | nt | nt | nt
CS(=O)(=O)N1[C@@H]2Cn3c(ccc(-c4cccc(F)c4)c3=O)[C@H]1[C@@H](C(=O)N1CCOCC1)[C@@H]2CO | 3.8 | nt | nt | nt
SMILES | LGR2 inh | TWEAK-Fn14 inh | HSP90 refold inh | TROY NFkB inh
COc1ccc(C#Cc2cnc3c(c2)C(=O)N([C@@H](C)CO)C[C@@H](C)[C@@H](CN(C)C(C)=O)O3)cc1 | 7.3 | nt | nt | nt
CN(C)C(=O)C[C@@H]1C[C@@H]2c3cc(NC(=O)c4ccc5c(c4)OCO5)ccc3O[C@@H]2[C@@H](CO)O1 | -5.9 | nt | nt | nt
COc1cc(C(=O)Nc2ccc(C(=O)O)cc2)ccc1OC(C)=O | -36.6 | 14.7 | 4.3 | 13.4
Cc1ccc(C(=O)N/N=C/c2ccc([N+](=O)[O-])s2)cc1 | nt | 95.1* | 3.7 | 42.0
COc1cc(NC(=O)C2=C(N3CCOCC3)/C(=C\c3ccc(Br)cc3)CC2)cc(OC)c1OC | 16.1 | 13.8 | 5.7 | 11.4
Nc1c(S(=O)(=O)c2ccccc2)c2nc3ccccc3nc2n1CCN1CCOCC1 | -4.2 | 10.5 | 3.4 | 0.4
CNC[C@@H]1Oc2ccc(NS(=O)(=O)c3ccc(C)cc3)cc2CC(=O)N([C@H](C)CO)C[C@H]1C | -1.7 | nt | nt | nt
Cc1ccc(S(=O)(=O)c2c(N)n(CCCO)c3nc4ccccc4nc23)cc1 | nt | 27.7 | 1.2 | 64.2*
CC(=O)N(C)C[C@@H]1Oc2cc(C3=CCCCC3)ccc2S(=O)(=O)N([C@@H](C)CO)C[C@@H]1C | 17.8 | nt | nt | nt
COc1cccc(S(=O)(=O)Nc2ccc3c(c2)[C@H]2C[C@H](CC(=O)NCc4ccccc4F)O[C@@H](CO)[C@H]2O3)c1 | 4.0 | nt | nt | nt
CCN1CCCC1CNC(=O)c1cc2c(C)nc3ccccc3c2o1 (stereo not drawn) | 4.5 | -15.7 | -3.1 | 6.5
CCCNC(=O)c1nnsc1S(=O)(=O)c1ccc(Cl)cc1 | 96.2* | 70.1* | -3.2 | 73.0*
CNC[C@H]1Oc2c(NC(=O)Nc3ccc4c(c3)OCO4)cccc2C(=O)N([C@@H](C)CO)C[C@H]1C | 13.7 | nt | nt | nt
O=C(CC1CC1)N1[C@H](CO)[C@H](c2ccccc2)C12CN(Cc1cc(F)ccc1F)C2 | 0.1 | nt | nt | nt
COc1cc(/C=N/NC(=O)c2sc(N)c(C#N)c2C)ccc1O | -10.2 | 51.9* | 2.2 | 7.7
Cc1ccc(S(=O)(=O)Nc2cccc3c2O[C@@H](CN(C)S(C)(=O)=O)[C@@H](C)CN([C@H](C)CO)C3=O)cc1 | 15.9 | nt | nt | nt
O=c1oc2c(O)c(O)cc3c(=O)oc4c(O)c(O)cc1c4c23 | nt | 88.2* | 6.0 | 14.8
COc1ccccc1Cc1c(-c2ccc(Cl)cc2)nc2c(C)cc(Br)cn12 | -9.6 | 60.0* | nt | 25.1
Cc1ccc(NC(=O)c2nc(S(=O)(=O)Cc3ccccc3C)ncc2Cl)cc1C | 2.7 | 82.8* | 3.3 | 85.6*
O=C(CSc1nc2nc(-c3cccs3)cc(C(F)(F)F)c2c(=O)[nH]1)Nc1ccc(F)c(F)c1 | 3.9 | 69.8* | -0.4 | 48.8
Cc1cc(C(=O)COC(=O)c2ccc[nH]c2=O)c(C)n1-c1ccc(F)cc1 | 24.6 | 64.5* | 4.3 | 70.2*
CC(C)(C)c1cc[n+](C2=C([O-])c3ccccc3C(=O)/C2=N\S(=O)(=O)c2cccs2)cc1 | 25.7 | 83.6* | 8.9 | 69.8*
O=C(N[C@H]1CC[C@@H](CC(=O)N2CCOCC2)O[C@@H]1CO)c1ccc2c(c1)OCO2 | 5.6 | nt | nt | nt
CC(C)(C)NC(=O)CSc1nc2ccc(NC(=O)CSc3nnnn3Cc3ccccc3)cc2s1 | nt | 73.5* | -2.4 | 50.3*
CC[C@H](C)Cc1cn([C@@H](CCCN=C(NC(=O)OC(C)(C)C)NC(=O)OC(C)(C)C)C(=O)NCCCCCCCCCCC(=O)N2CCN(C(=O)OC(C)(C)C)CC2)nn1 | nt | 59.9* | nt | 81.0*
O=C(c1cccc(F)c1)N1CC2(C1)[C@@H](c1ccccc1)[C@@H](CO)N2C(=O)C1CCCC1 | 6.3 | nt | nt | nt
COc1cccc(S(=O)(=O)Nc2ccc3c(c2)[C@H]2C[C@@H](CC(=O)N[C@@H](C)c4ccccc4)O[C@H](CO)[C@H]2O3)c1 | -11.1 | nt | nt | nt
COc1ccc(/C=C2\C(=O)NC(=O)c3ccccc32)cc1OC | -11.8 | -13.8 | nt | -8.0
CN(C)C(=O)c1c(NC(=O)c2ccco2)sc2c1CCCCC2 | nt | 29.9 | 9.5 | 65.0*
COc1ccc(C2NC(=O)NC(C)=C2C(=O)OC2CCCCC2)cc1 (stereo not drawn) | 6.6 | -5.3 | nt | 6.0
